# Compounds with a hit are over-represented: about 7.5% of the library has one in this group of screens.
# NPC1 prom act – qHTS Assay for NPC1 Promoter Activators. Huh7 NPC1 promoter luciferase reporter, 24 h. Potency, µM (highest dose often 9.22 µM), most hits filed as activators. 320,000 compounds, 2.4% hits; note: nearly all actives have a fitted effect of over 60% in size
#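 Luciferase expression driven by the NPC1 promoter was measured in stably transfected Huh7 cells after a 24 h compound incubation, using a luciferase reagent and a luminescence read.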
# ELG1 genotoxic – qHTS screen for small molecules that induce genotoxicity in human embryonic kidney (HEK293T) cells expressing luciferase-tagged ELG1. HEK293T ELG1-luciferase reporter, luminescence, 16 h. 330,000 compounds, 1.3% hits. Potency, µM (series often up to 46 µM), usual class: activators; note: nearly all actives have a fitted effect of over 60% in size
#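 Luminescence read-out: rising ELG1-luciferase signal, reflecting elevated ELG1 protein under genetic stress, flags genotoxic compounds. Cells were treated for 16 hr at 37 °C before ONE-Glo detection.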
# SMN2 splice enh – qHTS Assay for Enhancers of SMN2 Splice Variant Expression; HEK293 SMN2-luciferase splicing reporter, luminescence, 30-36 h; Potency, µM (highest dose often 46.1 µM), hits mostly activators; 210,000 compounds, 2.8% hits; AID 1458, 2008; note: nearly all actives have a fitted effect of over 55% in size
#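 qHTS luciferase splicing reporter: luminescence rises when SMN2 exon 7 is included in transfected HEK293 cells. Compound exposure lasted 30-36 h at 37C, with 4.5 mM final sodium butyrate as control, followed by a ONE-Glo read.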
# Rab9 promoter act – qHTS Assay for Rab9 Promoter Activators. Huh7 Rab9 promoter-luciferase reporter, luminescence, 24 h. Potency, µM (series often up to 9.22 µM), actives largely listed as activators. 320,000 compounds, 2.8% hits. AID 485297, 2010; note: nearly all actives have a fitted effect of over 60% in size
#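 Huh7 reporter line, Rab9 promoter upstream of luciferase. Compound exposure 24 h at 37 °C in reduced-serum medium with 10% FBS. Read-out: luminescence.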
# FLuc modulator – qHTS profiling assay for firefly luciferase inhibitor/activator using purifed enzyme and Km concentrations of substrates (counterscreen for miR-21 project); AID 588342, 2011; Luciferin 4-monooxygenase (Photinus pyralis), P08659; 360,000 compounds, 6.9% hits; Potency, µM (titrated, usually from 57.5 µM), hits mostly inhibitors; purified FLuc, Km substrates, luminescence inhibition; note: nearly all actives have a fitted effect of over 55% in size
# Target sequence (P08659 whole entry, looked up): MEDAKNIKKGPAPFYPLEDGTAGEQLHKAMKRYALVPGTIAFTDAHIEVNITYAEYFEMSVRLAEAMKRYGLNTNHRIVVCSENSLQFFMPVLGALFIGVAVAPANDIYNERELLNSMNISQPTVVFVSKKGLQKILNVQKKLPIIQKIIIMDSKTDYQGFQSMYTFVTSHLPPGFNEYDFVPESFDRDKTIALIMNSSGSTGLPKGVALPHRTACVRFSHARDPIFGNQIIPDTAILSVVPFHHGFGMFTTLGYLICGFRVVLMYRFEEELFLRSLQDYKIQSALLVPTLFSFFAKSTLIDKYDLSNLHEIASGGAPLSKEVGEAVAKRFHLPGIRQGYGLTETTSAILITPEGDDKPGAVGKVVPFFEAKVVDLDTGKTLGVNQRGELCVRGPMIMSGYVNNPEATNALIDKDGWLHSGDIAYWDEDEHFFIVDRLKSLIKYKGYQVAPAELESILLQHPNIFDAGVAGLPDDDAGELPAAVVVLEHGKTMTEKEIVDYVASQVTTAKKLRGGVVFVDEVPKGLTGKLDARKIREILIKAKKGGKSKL
#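 Biochemical qHTS of compounds, final roughly 60 µM downward over six points, against 10 nM purified firefly luciferase using Km concentrations of substrates (10 uM D-luciferin, 10 uM ATP) in Tris acetate pH 7.5 buffer; luminescence output.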
# Hits are given with their value; . = inactive; ? = inconclusive; / = no result given; [ ] = remark or other dose. Calls come from the whole dose curve; as a rule, active = well fitted curve in the direction sought with a large enough effect; inconclusive = small, poorly fitted or top-dose-only effect, or another doubt; inactive = no such curve, though single readings can be large; an effect the other way counts as inactive or inconclusive.
SMILES,NPC1 prom act,ELG1 genotoxic,SMN2 splice enh,Rab9 promoter act,FLuc modulator
Cn1c(=N)n(CC(=O)c2ccc(Cl)c(Cl)c2)c2ccccc21,?,?,/,?,0.38µM
O=C(N/N=C/c1ccc(F)c(F)c1)c1cccc(S(=O)(=O)N2CCCCC2)c1,.,.,/,.,.
Cc1cccc(-n2ncc3c(NCc4ccccn4)ncnc32)c1,.,.,.,?,?
CN1CCN(C(=O)c2ccc(F)c(F)c2)CC1,.,.,/,.,.
COc1cccc(-c2nc3ccc(O)cc3c(=O)o2)c1,.,.,.,.,4.8µM
CCOC(=O)c1sc(N)c(C(=O)OCC)c1C,?,?,/,?,21µM
Cc1ccc(NC(=O)C2C3CC4OC(=O)C2C4C3)cc1Cl (configuration not stated),.,.,?,.,.
O=C(CSCc1ccccc1Cl)NN1C(=O)c2ccccc2C1=O,.,.,.,.,.
CC(/C=C/c1ccc2c(c1)OCO2)=N\NC(=O)c1cccc([N+](=O)[O-])c1,.,.,.,.,.
CCOC(=O)Cc1csc(N/N=C/c2ccc(C(F)(F)F)cc2)n1,.,.,.,.,.
Cc1occc1C(=O)Nc1ccc(Br)cc1F,?,?,.,3.2µM,21µM
Cc1c(NC(=O)Nc2ccc(F)cc2F)c(=O)n(-c2ccccc2)n1C,.,.,/,.,.
CC(=O)Nc1ccc2c(c1)CCCC2,.,.,/,.,.
Cc1ccc(C(=O)OCC(=O)c2ccc[nH]2)s1,.,?,.,?,?
CCC(=O)N1CCc2cc(S(=O)(=O)N3CCN(c4ccccc4F)CC3)ccc21,/,/,.,/,.
Cc1ccc(-c2cnc(SCC(=O)N3CCCc4ccccc43)n2C)cc1,.,.,.,.,19µM
O=C(NC1CCCCC1)c1cc(-c2ccc(Cl)cc2)on1,.,.,/,.,.
CCOC(=O)N1CCN(C(=O)C(CC)n2nc(C)c3sc4ccccc4c3c2=O)CC1 (configuration not stated),.,.,.,.,.
Cc1ccc(O)c(C(=O)/C=C/c2ccc3c(c2)OCCCO3)c1,?,?,?,?,5.36µM
CCCCn1c(N)c(N(CCOC)C(=O)CSc2n[nH]c(-c3ccc(OC)cc3)n2)c(=O)[nH]c1=O,.,.,/,.,24µM
Cc1ccc(C)c(NC(=O)c2cc(-c3ccccc3O)n[nH]2)c1,?,.,/,?,?
COc1cc(C2C(C(=O)c3cc4ccccc4o3)=C(O)C(=O)N2CCN2CCOCC2)ccc1OCCC(C)C (configuration not stated),.,.,/,.,.
Cc1ccc(SCC(=O)N2CCc3ccccc32)cc1,.,?,?,?,9.53µM
c1ccc(-c2csc(NC3=NCCCCC3)n2)cc1,.,?,11µM,?,19µM
C=CCn1c(-c2ccc(N)cc2)nc2ccccc21,.,18µM,?,?,11µM
SMILES,NPC1 prom act,ELG1 genotoxic,SMN2 splice enh,Rab9 promoter act,FLuc modulator
CC(=O)c1cccc(NC(=O)c2sc3nc4c(cc3c2N)CCCC4)c1,/,/,.,/,0.54µM
Cc1ccccc1NC(=O)CCS(=O)(=O)c1cc(Br)cc2c1N(C(=O)C1CC1)CC2,/,/,.,/,.
COC(=O)c1ccc(NC(=O)CCS(=O)(=O)c2ccc(Br)cc2)cc1,.,.,.,.,.
Brc1ccc(/C=N/c2nc3ccccc3n2CCN2CCOCC2)cc1,.,.,.,.,24µM
C(=N\c1nc2ccccc2n1CCN1CCCCC1)/c1cccs1,.,.,.,.,.
COc1ccc(/C=C\C(=O)NC2CC(=O)N(c3ccc(F)cc3)C2)cc1OC (configuration not stated),/,/,/,/,.
O=C(NCc1ccccc1)c1ccc(NC(=O)c2nsc3ccccc23)cc1,/,/,/,/,6.01µM
Cc1ccc(Cn2nc(C)cc2C(=O)Nc2ccccc2Cl)cc1,?,23µM,/,2.5µM,12µM
O=C(NCc1ccc2c(c1)OCO2)C1CCC(=O)N1C1CCCCC1 (configuration not stated),.,.,/,.,.
Cc1ccc2c(c1Br)/C(=N/N1C(=O)c3ccccc3C1=O)C(=O)N2,.,.,.,.,2.4µM
CN(C)c1ccc(NC(=S)c2ccc3ccccc3n2)cc1,?,?,/,.,17µM
COc1ccc(/C=C/C(=O)Nc2ccc3nc4n(c(=O)c3c2)CCCC4)cc1OC,.,.,/,.,.
O=C(Nc1cccc([N+](=O)[O-])c1)c1ccc2c(c1)OCCO2,3.55µM,?,17.8µM,?,7.57µM
O=C(Nc1cccc(Cn2cccn2)c1)c1cc2c(s1)CCCC2,0.112µM,?,?,0.355µM,?
O=C(CSc1nnc(-c2ccccc2Cl)o1)N1CCOCC1,2.2µM,?,/,3.5µM,19µM
Cn1c(/N=C/c2ccccc2[N+](=O)[O-])nc2ccccc21,.,.,/,.,1.7µM
O=c1c2ccccc2nnn1CSc1nnc(-c2ccc3c(c2)OCO3)o1,?,?,?,?,6.7µM
O=C(COc1ccc2ccccc2c1)Nc1ccncc1,.,.,/,.,9.53µM
CN(c1ccc(Cl)cc1)S(=O)(=O)c1nnc(NC(=O)C(C)(C)C)s1,.,.,/,.,.
O=C(NC(=S)Nc1ccc(CN2CCCCC2)cc1)c1cc2ccccc2o1,3.2µM,.,/,.,.
